Data: PubChem BioAssay (NCATS)
Inconclusive results are not listed. Where a call stands in place of a potency, no number is given. Active and inactive are the calls of the source. Calls follow the shape of the dose curve; as a rule, active = well fitted curve in the direction sought with a large enough effect; inconclusive = small, poorly fitted or top-dose-only effect, or another doubt; inactive = no such curve, though single readings can be large; an effect the other way counts as inactive or inconclusive.

Columns and labels:
[1] = HPAF-II Cancer Cell Toxicity qHTS against the NCATS CANVASS Library (AID 1347346); settings: HPAF-II viability, CellTiter-Glo ATP luminescence, 72 h; series mostly up to 38.3 µM; also: nearly all actives have a fitted effect of over 55% in size
Outline: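 HPAF-II cells at 1000 cells/well were treated with an 11-point concentration series for 72 hours at 37 degrees C. Viability read by CellTiter-Glo luminescence.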

[2] = UWB1.289 Cancer Cell Toxicity qHTS against the NCATS CANVASS Library (AID 1347347); settings: UWB1.289 viability, CellTiter-Glo luminescence, 72 h; series mostly up to 38.3 µM; also: nearly all actives have a fitted effect of over 60% in size
Outline: (§1)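 ATP content after 72 h treatment, detected by CellTiter-Glo luminescence (15min room-temperature development), reflects cell viability. Wells contained 1000 cells and received compounds at 11 concentrations.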

[3] = OV-SAHO Cancer Cell Toxicity qHTS against the NCATS CANVASS Library (AID 1347348); settings: OV-SAHO viability, CellTiter-Glo luminescence, 72 h; series mostly up to 38.3 µM; also: nearly all actives have a fitted effect of over 55% in size
Outline: as §1

[4] = Panc-1005 Cancer Cell Toxicity qHTS against the NCATS CANVASS Library (AID 1347349); settings: Panc-1005 viability, CellTiter-Glo luminescence, 72 h; series mostly up to 38.3 µM; also: nearly all actives have a fitted effect of over 60% in size
Outline: as §1

[5] = SW1088 Cancer Cell Toxicity qHTS against the NCATS CANVASS Library (AID 1347350); settings: SW1088 viability, CellTiter-Glo luminescence, 72 h; series mostly up to 38.3 µM; also: nearly all actives have a fitted effect of over 75% in size
Outline: as §1

[6] = U-118MG Cancer Cell Toxicity qHTS against the NCATS CANVASS Library (AID 1347351); settings: U-118MG viability, CellTiter-Glo luminescence, 72 h; series mostly up to 38.3 µM
Outline: as §1

[7] = COV-362 Cancer Cell Toxicity qHTS against the NCATS CANVASS Library (AID 1347352); settings: COV-362 viability, CellTiter-Glo luminescence, 72 h; series mostly up to 38.3 µM
Outline: (§2)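 Cells at 1000/well were given compound 4 h after plating in an 11-point series. Viability was read by CellTiter-Glo luminescence after 72 h at 37 degrees C.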

[8] = A2780 Cisplatin Sensitive Ovarian Cancer Cell Toxicity qHTS against the NCATS CANVASS Library (AID 1347353); settings: A2780 ovarian cancer viability, ATPLite luminescence, 72 h; at 46.1 µM (top of the series); also: nearly all actives have a fitted effect of over 60% in size
Outline: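 A2780 cells, 750/well, settled 4 h at 37 °C, then treated with an 11-point compound series for 72 h. Viability was read as ATPLite luminescence after 10 min at room temperature, with bortezomib as control.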

[9] = UWB1.289-WTBRCA1 Cancer Cell Toxicity qHTS against the NCATS CANVASS Library (AID 1347354); settings: UWB1.289-WTBRCA1 viability, CellTiter-Glo luminescence, 72 h; series mostly up to 38.3 µM
Outline: as §2

[10] = HPAF-II 24hr Apoptosis Induction qHTS against the NCATS CANVASS Library (AID 1347356); settings: HPAF-II caspase-3/7 Caspase-Glo luminescence; series mostly up to 46.1 µM
Outline: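 HPAF-II cells (500/well) exposed to compounds in 11-point series for 24 h at 37 degrees C; caspase-3/7 activity read by Caspase-Glo luminescence after 15 min at room temperature. Doxorubicin titration as control.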

[11] = HEK293 18hr Apoptosis Induction qHTS against the NCATS CANVASS Library (AID 1347357); settings: HEK293 caspase-3/7 Caspase-Glo luminescence; series mostly up to 46.1 µM
Outline: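 HEK293 cells (500/well, DMEM + 10% FBS) treated with an 11-point series for 18 h at 37 degrees C. Caspase-3/7 activity read by Caspase-Glo luminescence after 15 min at room temperature.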

[12] = HPAF-II 12hr Apoptosis Induction qHTS against the NCATS CANVASS Library (AID 1347358); settings: HPAF-II caspase-3/7 Caspase-Glo luminescence; series mostly up to 46.1 µM
Outline: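 HPAF-II cells, 500/well in DMEM + 10% FBS, exposed 12 hours at 37 degrees C to compound (11-point). Caspase-Glo 3/7 added for 15 min at room temperature; luminescence reflects caspase-3/7 activity.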

[13] = HEK293 24hr Apoptosis Induction qHTS against the NCATS CANVASS Library (AID 1347359); settings: HEK293 caspase-3/7 activation, Caspase-Glo luminescence; series mostly up to 46.1 µM
Outline: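 Caspase-3/7 activation measured as luminescence from the DEVD-based Caspase-Glo reagent, 15 min at room temperature, following 24-hour compound treatment of HEK293 cells.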

[14] = HPAF-II 18hr Apoptosis Induction qHTS against the NCATS CANVASS Library (AID 1347360); settings: HPAF-II caspase-3/7 luminescence; series mostly up to 46.1 µM
Outline: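 HPAF-II cells at 500/well were exposed for 18 h at 37 C to an 11-point compound series. Caspase-3/7 activity was read by Caspase-Glo luminescence after 15 min at RT.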

[15] = HEK293 12hr Apoptosis Induction qHTS against the NCATS CANVASS Library (AID 1347361); settings: HEK293 caspase-3/7 Caspase-Glo luminescence; series mostly up to 46.1 µM
Outline: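 HEK293 cells (500/well) were exposed to an 11-point qHTS concentration series for 12 hours at 37 degrees C. Caspase-3/7 activity was then read by DEVD-substrate luciferase luminescence after 15 min at room temperature.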

[16] = molecular target: Luciferin 4-monooxygenase (Photinus pyralis) (UniProt P08659); assay: Firefly luciferase counterscreen qHTS: Assay Interference Panel against the NCATS CANVASS Library (AID 1347363); settings: purified firefly luciferase, luminescence inhibition, 5 min; series mostly up to 57.5 µM
Outline: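 Luminescence inhibition readout: compounds (11-point qHTS) sat 15 min at room temperature with substrate mix (0.013 mM luciferin and ATP), then firefly luciferase was added and signal read 5 min later.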

[17] = KB-8-5-11 Cancer Cell Toxicity qHTS against the NCATS CANVASS Library (AID 1347364); settings: KB-8-5-11 MDR cells viability, CellTiter-Glo, 72 h; series mostly up to 46.1 µM; also: nearly all actives have a fitted effect of over 75% in size
Outline: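 KB-8-5-11 cells, 500/well in DMEM + 10% FBS, given compounds in an 11-point series. Incubated 72 h at 37 °C. Viability by CellTiter-Glo luminescence. Confirmation also run with 1 uM tariquidar.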

[18] = SDT Cancer Cell Toxicity qHTS against the NCATS CANVASS Library (AID 1347365); settings: SDT dog glioma viability, ATP luminescence, 72 h; series mostly up to 46.1 µM; also: nearly all actives have a fitted effect of over 60% in size; also: potency is read from the fitted curve at half-maximal effect
Outline: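 SDT dog glioma cells (500/well) exposed to an 11-point compound series for 72 hr at 37C, 5% CO2. Cytotoxicity read as ATP content by CellTiterGlo luminescence; bortezomib titration as control.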

[19] = KB-3-1 Cancer Cell Toxicity qHTS against the NCATS CANVASS Library (AID 1347366); settings: KB-3-1 viability, CellTiter-Glo luminescence, 72 h; at 46.1 µM (top of the series); also: nearly all actives have a fitted effect of over 75% in size
Outline: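 KB-3-1 cells (500/well) in DMEM with 10% FBS were exposed to compounds for 72 h at 37C. Viability was read by CellTiter-Glo luminescence.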

[20] = qHTS for ATAD5 Agonist screened against the NCATS CANVASS Library (AID 1347367); settings: HEK293T ATAD5-luciferase reporter, luminescence, 16 h; series mostly up to 46.1 µM;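 also: luciferase reporter driven by ATAD5 which rises upon DNA damage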
Outline: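 Luciferase reporter under ATAD5 control, stably integrated in HEK293T cells (2000/well). Compounds (11 points) incubated 16 h at 37C; viability read first by CellTiter-Fluor, then luminescence reporting ATAD5 activation. MMS positive control.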

Luciferin 4-monooxygenase (Photinus pyralis), sequence (P08659 whole entry, looked up): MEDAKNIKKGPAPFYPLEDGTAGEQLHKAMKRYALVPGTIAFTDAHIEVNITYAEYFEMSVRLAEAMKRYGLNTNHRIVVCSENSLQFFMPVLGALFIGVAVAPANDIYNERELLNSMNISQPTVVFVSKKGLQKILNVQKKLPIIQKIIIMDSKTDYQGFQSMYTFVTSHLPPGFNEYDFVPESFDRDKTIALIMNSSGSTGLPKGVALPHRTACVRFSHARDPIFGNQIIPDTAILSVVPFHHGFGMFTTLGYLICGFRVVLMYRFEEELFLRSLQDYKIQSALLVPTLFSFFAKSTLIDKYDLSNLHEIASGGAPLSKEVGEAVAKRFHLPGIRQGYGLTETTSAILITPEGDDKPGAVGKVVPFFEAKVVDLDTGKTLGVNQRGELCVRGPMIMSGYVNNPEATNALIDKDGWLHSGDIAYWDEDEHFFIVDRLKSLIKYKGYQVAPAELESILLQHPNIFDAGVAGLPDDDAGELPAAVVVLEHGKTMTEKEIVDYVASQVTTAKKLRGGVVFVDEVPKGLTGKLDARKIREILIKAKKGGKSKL

Compound	outcome [1]	outcome [2]	outcome [3]	outcome [4]	outcome [5]	outcome [6]	outcome [7]	outcome [8]	outcome [9]	outcome [10]	outcome [11]	outcome [12]	outcome [13]	outcome [14]	outcome [15]	outcome [16]	outcome [17]	Potency [18]	outcome [19]	outcome [20]
O=C(O)c1cc(O)c(O)c(O)c1	inactive	inactive	inactive	inactive	inactive	inactive	inactive	inactive	inactive	inactive	inactive	inactive	inactive	inactive	inactive	inactive	inactive	inactive	inactive	inactive
O=c1cc(-c2ccccc2)oc2c(O)c(O)ccc12	inactive	–	–	–	–	–	–	–	–	inactive	inactive	inactive	inactive	inactive	inactive	–	–	4.18 µM (active)	–	–
